Shown is part of a subset that was picked to be rich in hits.
LASV entry inh: Lassa virus entry inhibition | 300,000 tested, 1.2% active | Lassa virus pseudotype entry inhibition, cell reporter | AID 540256 | Potency, µM (series often up to 37.9 µM), hits mostly inhibitors; calls by dose curve; tested in HEK293 cells; also: nearly all actives have a fitted effect of over 50% in size
Shiga toxin inh: Shiga toxin inhibition; Vero cells, Shiga toxin protein synthesis inhibition reporter; inhibition, % at 38.7 µM; 290,000 tested, 9.2% active; in the data active = inhibition mostly above about 28%, no sharp cut-off; inactive = mostly below about 43%
Cycloheximide cs: affects cycloheximide protein synthesis inhibition readout, counter-screen; cell reporter, cycloheximide protein synthesis inhibition counterscreen; max response, %; 300,000 tested, 12% active; AID 2314; in the data active = max response mostly above about 13%, no sharp cut-off; inactive = mostly below about 14%; also: read at 38.3 µM for the half of the compounds with a filed dose
Marburg entry inh: Marburg virus entry inhibition; Marburg virus pseudotyped entry inhibition, cell reporter; Potency, µM (highest dose often 37.8 µM), hits mostly inhibitors; 300,000 tested, 1.8% active; AID 540276; calls by dose curve; tested in HEK293 cells
AMA1-RON2 inh: disrupts binding of P. falciparum AMA1 to RON2 | AlphaScreen AMA1-biotinylated RON2 peptide binding | AID 720542 | Potency, µM (titrated, usually from 58.2 µM), usual class: inhibitors | 360,000 tested, 0.2% active; active = well fitted inhibition curve with a large enough effect; inconclusive = small, poorly fitted or top-dose-only effect; inactive = no such curve, though single readings can be large or run the other way; also: nearly all actives have a fitted effect of over 45% in size
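AMA1 (3D7) with his tag at 25 nM final met compounds first, then biotinylated RON2 peptide at 25 nM; detection used donor plus acceptor beads, 10 µg/mL apiece, read by AlphaScreen after 30 min at room temperature.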
Each line names hits and unclear results; the compound was inactive in the other large screens.

Cc1cccc2c1cnn2C(=O)Nc1ccccc1Br	LASV entry inh inconclusive, Marburg entry inh inconclusive
O=C1Nc2ccccc2/C1=N/c1sc2c(c1C(=O)NCCc1ccccc1)CCCC2	Shiga toxin inh 39
CCCC(=O)Nc1ccc(Cl)c(NC(=O)C(C)(C)C)c1	none
CC1CCN(S(=O)(=O)c2ccc3c(c2)N(CC(=O)NC(C)c2ccccc2)C(=O)CS3)CC1 (stereo not drawn)	none (no result: LASV entry inh, Shiga toxin inh, Cycloheximide cs, AMA1-RON2 inh)
CN1CCN(C(=O)/C(=C/c2ccc([N+](=O)[O-])cc2)NC(=O)c2ccccc2)CC1	none (no result: LASV entry inh)
CC(OC(=O)c1cccc(NS(C)(=O)=O)c1)C(=O)Nc1ccc(N2CCOCC2)cc1 (stereo not drawn)	none
CCOc1ccc(C2C(=O)N(C3CCCCCC3)CC(=O)N2Cc2ccc(F)cc2)cc1OC (stereo not drawn)	none (no result: Shiga toxin inh, Cycloheximide cs, Marburg entry inh, AMA1-RON2 inh)
Cc1ccccc1NC(=O)c1c(C)nn(-c2ccccc2)c1Cl	Shiga toxin inh 68.6, Cycloheximide cs 37.8, Marburg entry inh inconclusive
Cc1cc(C(=O)N/N=C/c2ccccc2)c(C)o1	Shiga toxin inh 68, Cycloheximide cs 58, Marburg entry inh inconclusive
C/C(=N\NC(=O)c1ccccc1)c1ccccc1Br	Shiga toxin inh 67, Cycloheximide cs 58, Marburg entry inh inconclusive
C=C(C)CSc1cc(C)nc2c(-c3ccccc3)c(C)nn12	Cycloheximide cs 36.0 (no result: LASV entry inh, Marburg entry inh)
CCCc1nn2c(=O)cc(COc3ccc(NC(=O)c4ccco4)cc3)nc2s1	none (no result: LASV entry inh, Marburg entry inh)
CCN(CC)CCOC(=O)c1ccc(N/C=C(/C#N)c2nc(-c3ccc(OC)c(OC)c3)cs2)cc1	Marburg entry inh inconclusive, AMA1-RON2 inh 28µM
O=C(c1ccncc1)N1CCCC(N2CCN(c3ccc(F)cc3)CC2)C1 (stereo not drawn)	Shiga toxin inh 38.8, Cycloheximide cs 27.3
COc1ccc(C2=CC(c3ccc(N(C)C)cc3)n3nnnc3N2)cc1 (stereo not drawn)	none (no result: Shiga toxin inh, Cycloheximide cs, Marburg entry inh, AMA1-RON2 inh)
C=CCn1c(SCC(=O)N(CC)C2CCS(=O)(=O)C2)nc2scc(-c3ccccc3)c2c1=O (stereo not drawn)	Marburg entry inh inconclusive (no result: Shiga toxin inh, Cycloheximide cs)
Cn1c(=O)c(=O)n(C)c2cc(S(=O)(=O)Nc3ccc4c(c3)OCCO4)ccc21	Shiga toxin inh 115, Cycloheximide cs 62
COc1cccc(NC(=O)COC(=O)c2ccccc2F)c1	none
COc1ccc(-c2cc(=O)oc3c(C)c(OC(C)C(=O)NCc4ccccn4)ccc23)cc1 (stereo not drawn)	none (no result: LASV entry inh, Marburg entry inh)
CCCN1/C(=C(\C#N)C2=NS(=O)(=O)c3ccccc32)N(C)c2ccccc21	none (no result: Shiga toxin inh, Cycloheximide cs)
CCOC(=O)c1cccc(N/C=C/C(=O)c2ccc(OC)c(OC)c2)c1	Shiga toxin inh 98, Cycloheximide cs 27, Marburg entry inh inconclusive
Nc1ccc(Br)c[n+]1Cc1cccc2cccnc12	Marburg entry inh 10µM
CCc1ccc(OCC(=O)Nc2nnc(-c3ccco3)s2)cc1	none (no result: LASV entry inh, Marburg entry inh)
CCCc1ccc2oc(C(=O)N3CCC(COC)C3)c(C)c2c1 (stereo not drawn)	LASV entry inh inconclusive, Cycloheximide cs 33 (no result: Shiga toxin inh)
Nc1nonc1-n1nnc(C(=O)N/N=C/c2cc(Br)ccc2O)c1CNc1ccccc1	LASV entry inh inconclusive, Marburg entry inh inconclusive
CCC(=O)Nc1cccc(NC(=S)NC(=O)c2ccc(C)cc2)c1	Shiga toxin inh 102, Cycloheximide cs 46 (no result: LASV entry inh, Marburg entry inh)
COc1cccc(CNCCc2c[nH]c3ccccc23)c1	LASV entry inh inconclusive, Marburg entry inh 11µM
Nc1nc(CN2CCCCCC2)nc(Nc2ccccc2)n1	none
CCCS(=O)(=O)c1nnnn1-c1cccc(OC)c1	Marburg entry inh 26µM
O=C(N/N=C/c1ccc(Br)s1)c1cccnc1	Shiga toxin inh 42, Cycloheximide cs 26
CC(C)NCC1CCc2cc(CO)c([N+](=O)[O-])cc2N1 (stereo not drawn)	none (no result: LASV entry inh, Marburg entry inh)
Cc1cc(C)cc(N(C(=O)CCC(=O)Nc2cc(C)on2)C(C(=O)NC2CCCC2)c2ccco2)c1 (stereo not drawn)	LASV entry inh inconclusive, Marburg entry inh 11µM
O=C(CSc1ccc(Br)cc1)N1CCN(C(=O)c2ccco2)CC1	none
CCOc1ccc(-n2cc(-c3ccccc3)c3c(N4CCC(C)CC4)ncnc32)cc1	none (no result: Shiga toxin inh, Cycloheximide cs, Marburg entry inh, AMA1-RON2 inh)
COc1ccc(OCCNc2cc(N3CCCCC3)ccc2[N+](=O)[O-])cc1	LASV entry inh inconclusive, Marburg entry inh inconclusive, AMA1-RON2 inh inconclusive
COC(=O)c1cccc(NC(=O)C2COc3ccccc3O2)c1 (stereo not drawn)	Shiga toxin inh 66, Cycloheximide cs 33
COc1ccccc1-c1ccc(SCc2cccc(C)c2)nn1	Cycloheximide cs 23
COc1ccc(/C=C/C(=O)NCCc2nc3ccccc3[nH]2)cc1	Cycloheximide cs 16
O=C(NCc1ccccn1)c1ccc(Cl)c(S(=O)(=O)N2CCOCC2)c1	Marburg entry inh inconclusive
CCC1CCCCN1C(=O)CSc1nnc(-c2c[nH]c3ccccc23)o1 (stereo not drawn)	Cycloheximide cs 16
COc1ccccc1C(=O)COC(=O)CN1C(=O)c2ccccc2C1=O	none (no result: LASV entry inh, Marburg entry inh)
CCN(CC)CCNC(=O)c1ccc2c(c1NCCO)C(=O)c1ccccc1C2=O	Shiga toxin inh 40 (no result: LASV entry inh, Marburg entry inh)
COCCN1C(=O)CSCC1(C)C(=O)Nc1ccc2c(c1)OCCO2 (stereo not drawn)	none (no result: LASV entry inh, Shiga toxin inh, Cycloheximide cs, Marburg entry inh)
COCCc1nc2ccc(C(=O)N(C)Cc3cccc(-n4cccn4)c3)cc2o1	Shiga toxin inh 82, Cycloheximide cs 62
CCc1ccc2nc(N3CCN(C(=O)c4ccco4)CC3)sc2c1	none (no result: Shiga toxin inh, Cycloheximide cs, Marburg entry inh, AMA1-RON2 inh)
CCOc1ccc(Oc2c(/C=N/NC(=O)C3CC3)c(C)nn2-c2ccccc2)cc1	Marburg entry inh inconclusive
O=C(Cn1c(C(=O)N2CCN(C3CCCC3)CC2)cc2sccc21)c1ccccc1	LASV entry inh inconclusive, Marburg entry inh inconclusive
CCOC(=O)C1C(=O)C=C(c2ccc(C)cc2)CC1c1ccccc1 (stereo not drawn)	LASV entry inh 15.8µM
CCOC(=O)c1ccc(OS(=O)(=O)c2ccccc2)c(OC)c1	LASV entry inh inconclusive, Shiga toxin inh active, Cycloheximide cs 50, Marburg entry inh inconclusive
COC(=O)NNC(=O)c1ccc(Cl)cc1Cl	Marburg entry inh inconclusive
COC1CCC(C2CC(=O)C3=C(CCCC3)O2)CC1 (stereo not drawn)	none (no result: LASV entry inh, Shiga toxin inh, Cycloheximide cs, AMA1-RON2 inh)
CC(=O)Nc1ccc(NC(=O)[C@@H](NC(=O)c2ccccc2F)C(C)C)cc1	none
O=C(Nc1ccc(CN2CCCCC2)cc1)c1c(F)c(F)c(F)c(F)c1F	Marburg entry inh inconclusive
CC(CC(C)(C)C)CP(=O)(O)CC(C)CC(C)(C)C (stereo not drawn)	none (no result: LASV entry inh, Marburg entry inh, AMA1-RON2 inh)
O=C(N/N=C/c1cc([N+](=O)[O-])ccc1Cl)c1ccc2nc[nH]c2c1	none
O=C(NN=C1CCCC1)c1n[nH]c2c1CCCC2	Shiga toxin inh 59, Cycloheximide cs 32
O=C(Nc1ccccc1)c1ccc(-n2cnnn2)cc1	Shiga toxin inh 23, Cycloheximide cs 15 (no result: LASV entry inh, Marburg entry inh)
O=C(O)CSC1=c2ccccc2=NC1c1cccs1 (stereo not drawn)	none (no result: LASV entry inh, Shiga toxin inh, Cycloheximide cs, AMA1-RON2 inh)
Cc1ccc(C)c(N(CC(=O)Nc2ccc(-c3nc4ccc(C)cc4s3)cc2)S(C)(=O)=O)c1	Shiga toxin inh 80, Cycloheximide cs 28
Cc1ccc(C(=O)N/N=C\c2ccncc2)s1	Shiga toxin inh 53, Cycloheximide cs 40
COc1cccc(-c2ccc(-c3noc(-c4ccccc4Br)n3)c(OC)n2)c1	none (no result: Shiga toxin inh, Cycloheximide cs, AMA1-RON2 inh)
O=C(NNC(=O)C12CC3CC(CC(C3)C1)C2)[C@@H]1C[C@H]1c1ccccc1	LASV entry inh inconclusive, Shiga toxin inh 45.6, Cycloheximide cs 25.8
Cc1ccc(C(c2sc3nc(-c4ccco4)nn3c2O)N2CCOCC2)cc1 (stereo not drawn)	none (no result: Shiga toxin inh, Cycloheximide cs, Marburg entry inh, AMA1-RON2 inh)
O=c1[nH]c2ccccc2c2nc(-c3cccc(S(=O)(=O)N4CCCC4)c3)nn12	none
COc1ccc(-c2cn3nc(N4CCCC(C(=O)Nc5ccc(C)c(C)c5)C4)sc3n2)cc1 (stereo not drawn)	none (no result: Shiga toxin inh, Cycloheximide cs, Marburg entry inh, AMA1-RON2 inh)
CC(=O)c1ccc(OCc2cc(C(=O)NC(C)c3cnn(C)c3)no2)cc1 (stereo not drawn)	Shiga toxin inh 94, Cycloheximide cs 37 (no result: LASV entry inh, Marburg entry inh)
COc1cccc(CNc2nccs2)c1O	Cycloheximide cs 24.3 (no result: Shiga toxin inh)
COc1cccc(/C=N/NC(=O)c2cnccn2)c1OC	Shiga toxin inh 50, Cycloheximide cs 17
